± gives the standard deviation of the averaged measurements.

MurC, sequence (C4ZRI6 whole entry, looked up): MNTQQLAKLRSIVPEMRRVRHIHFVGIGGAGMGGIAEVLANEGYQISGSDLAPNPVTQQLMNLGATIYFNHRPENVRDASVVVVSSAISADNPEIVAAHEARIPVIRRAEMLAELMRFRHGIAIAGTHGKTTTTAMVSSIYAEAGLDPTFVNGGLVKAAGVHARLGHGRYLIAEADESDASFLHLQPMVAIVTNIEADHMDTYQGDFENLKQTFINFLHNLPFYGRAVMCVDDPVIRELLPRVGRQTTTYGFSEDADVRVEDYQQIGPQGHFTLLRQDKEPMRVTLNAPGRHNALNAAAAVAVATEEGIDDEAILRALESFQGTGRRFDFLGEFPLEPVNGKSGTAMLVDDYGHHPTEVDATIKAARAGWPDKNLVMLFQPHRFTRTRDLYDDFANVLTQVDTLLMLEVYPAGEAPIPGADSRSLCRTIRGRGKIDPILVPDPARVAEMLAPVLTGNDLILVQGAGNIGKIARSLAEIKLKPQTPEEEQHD

This assay has as its target MurC (UniProt C4ZRI6). Briefly: relative enzymatic activity vs untreated control (fraction); higher = less inhibition. Particulars: 100 µM; incubation time: 2 h at 37 C. Here is the method:
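In vitro enzymatic inhibition assays (ProFoldin kits) for 12 purified essential E. coli enzymes or complexes, each treated with 218 active antibacterial compounds at 100 µM for 2 h at 37°C. Read-outs were fluorescence or absorbance (phosphate detection, dye binding), converted to activity via standard curves and expressed relative to untreated DMSO controls.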
`CC1C(NC(=O)C(=NOC(C)(C)C(=O)O)c2csc(N)n2)C(=O)N1S(=O)(=O)O` (stereo unspecified): the relative enzymatic activity stood at 1.016 ± 0.0098.
Turning to `COC1(NC(=O)Cc2cccs2)C(=O)N2C(C(=O)[O-])=C(COC(N)=O)CSC21.[Na+]` (stereo unspecified), the relative enzymatic activity amounted to 1.15 ± 0.057.
The result for `COC(=O)N/N=C/c1ccc([N+](=O)[O-])o1` reads 1.01 ± 0.15; that for `COC1C=COC2(C)Oc3c(C)c(O)c4c(O)c(c5c(nc6cc(C)ccn65)c4c3C2=O)NC(=O)C(C)=CC=CC(C)C(O)C(C)C(O)C(C)C(OC(C)=O)C1C` (stereo unspecified), 0.715 ± 0.08; that for `O=[N+]([O-])c1ccc(O)c2ncccc12`, 1.046 ± 0.004.
With `CC[C@@H](C)CCCCC(=O)N[C@@H](CCN)C(=O)N[C@H](C(=O)N[C@@H](CCN)C(=O)N[C@H]1CCNC(=O)[C@H]([C@@H](C)O)NC(=O)[C@H](CCN)NC(=O)[C@H](CCN)NC(=O)[C@H](CC(C)C)NC(=O)[C@@H](Cc2ccccc2)NC(=O)[C@@H](CCN)NC1=O)[C@@H](C)O`, the relative enzymatic activity is 1.03 ± 0.032.
As to `CN1CCN(c2cc3c(cc2F)c(=O)c(C(=O)O)cn3-c2ccc(F)cc2)CC1.Cl`, the relative enzymatic activity amounted to 0.9809 ± 0.0032.
In turn, `Cl.Cl.N=C(NCCCCCCNC(=N)NC(=N)Nc1ccc(Cl)cc1)NC(=N)Nc1ccc(Cl)cc1` registered a relative enzymatic activity of 0.901 ± 0.04.
The result for `Cn1nnnc1SCC1=C(C(=O)[O-])N2C(=O)C(NC(=O)C(O)c3ccccc3)C2SC1.[Na+]` (stereo unspecified) reads 1.091 ± 0.0095.
`CN1CCN(c2c(F)cc3c(=O)c(C(=O)O)cn(CCF)c3c2F)CC1` displayed a relative enzymatic activity of 1.02 ± 0.011.
The result for `Nc1nc(/C(=N/O)C(=O)N[C@@H]2C(=O)N3C(C(=O)O)=C(/C=C4\CCN([C@@H]5CCNC5)C4=O)CS[C@H]23)ns1` reads 0.717 ± 0.24; that for `Cl.N=C(N)n1cccn1`, 0.968 ± 0.063; that for `CN1CCN(c2c(F)cc3c(=O)c(C(=O)O)cn4c3c2OCN4C)CC1`, 0.954 ± 0.1.
As for `CN(C)c1ccc(O)c2c1C[C@H]1C[C@H]3[C@H](N(C)C)C(=O)C(C(N)=O)=C(O)[C@@]3(O)C(=O)[C@H]1C2=O`, the relative enzymatic activity came out at 0.99 ± 0.069.
The result for `CC[C@H](C)C[C@H](C)CCCCCCCCC(=O)N[C@H]1C[C@@H](O)[C@@H](NCCN)NC(=O)[C@@H]2[C@@H](O)CCN2C(=O)[C@H]([C@H](O)CCN)NC(=O)[C@H]([C@H](O)[C@@H](O)c2ccc(O)cc2)NC(=O)[C@@H]2C[C@@H](O)CN2C(=O)[C@H]([C@@H](C)O)NC1=O` reads 0.94 ± 0.061; that for `CC1CCC2(C)C(C=O)=CCCC2C1(C)CC1OC(O)C(=O)C12CO2` (stereo unspecified), 0.933 ± 0.1; that for `CCC(C)C1NC(=O)C(CCNCS(=O)(=O)[O-])NC(=O)C(NC(=O)C(CCNCS(=O)(=O)[O-])NC(=O)C(NC(=O)C(CCNCS(=O)(=O)[O-])NC(=O)CCCCC(C)C)C(C)O)CCNC(=O)C(C(C)O)NC(=O)C(CCNCS(=O)(=O)[O-])NC(=O)C(CCNCS(=O)(=O)[O-])NC(=O)C(C(C)CC)NC1=O.[Na+].[Na+].[Na+].[Na+].[Na+]` (stereo unspecified), 1.05 ± 0.03.
With `CC[C@H]1OC(=O)[C@H](C)[C@@H](O[C@H]2C[C@@](C)(OC)[C@@H](O)[C@H](C)O2)[C@H](C)[C@@H](O[C@@H]2O[C@H](C)C[C@H](N(C)C)[C@H]2O)[C@](C)(O)C[C@@H](C)CN(C)[C@H](C)[C@@H](O)[C@]1(C)O` the figure was 1.06 ± 0.02.
Take `CC[C@H]1OC(=O)[C@H](C)[C@@H](O[C@H]2C[C@@](C)(OC)[C@@H](O)[C@H](C)O2)[C@H](C)[C@@H](O[C@@H]2O[C@H](C)C[C@H](N(C)C)[C@H]2O)[C@](C)(OC)C[C@@H](C)C(=O)[C@H](C)[C@@H](O)[C@]1(C)O`: the relative enzymatic activity came to 1.01 ± 0.14.
`CC1(C)S[C@@H]2[C@H](NC(=O)[C@H](NC(=O)N3CCNC3=O)c3ccccc3)C(=O)N2[C@H]1C(=O)O`: the relative enzymatic activity amounted to 0.907 ± 0.097.
Consider `N[C@@H](C(=O)N[C@@H]1C(=O)N2C(C(=O)O)=C(Cl)CC[C@H]12)c1ccccc1`, for which the relative enzymatic activity was 0.967 ± 0.054.
With `COc1ccc2c(c1OC)C(=O)OC2C1c2c(cc3c(c2OC)OCO3)CCN1C.Cl` (stereo unspecified) the figure was 1.45 ± 0.16.
The result for `CON=C(C(=O)NC1C(=O)N2C(C(=O)OCOC(=O)C(C)(C)C)=C(C=Cc3scnc3C)CSC12)c1csc(N)n1` (stereo unspecified) reads 0.659 ± 0.044.
In turn, `Cc1ccc(S(=O)(=O)O)cc1.NC1CCN(c2nc3c(cc2F)c(=O)c(C(=O)O)cn3-c2ccc(F)cc2F)C1.O` (stereo unspecified) came in with a relative enzymatic activity of 0.988 ± 0.17.
Take `COc1c(N2CC3CCCNC3C2)c(F)cc2c(=O)c(C(=O)O)cn(C3CC3)c12.Cl` (stereo unspecified): the relative enzymatic activity came out at 1.01 ± 0.025.
With `NC(=O)[C@@H]1CC[C@@H]2CN1C(=O)N2OS(=O)(=O)O` the figure was 1.04 ± 0.022; with `Cc1cc(C(C)(C)CC(C)(C)C)ccc1OCCOCC[N+](C)(C)Cc1ccccc1.[Cl-]`, 0.647 ± 0.59.
As for `CCn1cc(C(=O)O)c(=O)c2cc(F)c(N3CCNC(C)C3)c(F)c21.Cl` (stereo unspecified), the relative enzymatic activity turned out to be 0.984 ± 0.05.
With `Oc1c(Cl)cc(Cl)c2cccnc12` the figure was 0.928 ± 0.088; with `C=CC1=C(C(=O)O)N2C(=O)[C@@H](NC(=O)/C(=N\OCC(=O)O)c3csc(N)n3)[C@H]2SC1`, 1.12 ± 0.017; with `N[C@@H]1[C@H]2CN(c3nc4c(cc3F)c(=O)c(C(=O)O)cn4-c3ccc(F)cc3F)C[C@@H]12`, 0.885 ± 0.015.

Source of the values: the supplement of paper PMC9446081.
